About 8,600 (12%) of roughly 69,000 compounds showed an effect of 50% or more. The sample as a whole holds a higher share of strong results than the screen did.
Test system: Plasmodium berghei
Assay: Screen against P. berghei liver stage (PbLuc), transformed with Luciferase, at 10uM
Format: functional, HepG2
Conditions: tested at 10 uM

Row | SMILES | INHIBITION [%]
1 | c1cnc(N2CCCC3(CCN(CC4CCC4)C3)C2)nc1 (configuration not stated) | 55.5
2 | CC(CNC(=O)c1cc(Cl)ccc1I)N1CCCC1 (configuration not stated) | 30.5
3 | CN1CCN(Cc2cccnc2)C2(CCN(c3ncc(F)cn3)C2)C1=O (configuration not stated) | -8.19
4 | O=C1COc2ccc(C(=O)NS(=O)(=O)c3cc(F)ccc3F)cc2N1 | 33.3
5 | Cc1cc2n(n1)CC(CNCc1ccc(N3CCOCC3)nc1)CN2 (configuration not stated) | -2.143
6 | CCCn1[nH]c(CNc2cccc(Cl)c2)nc1=O | 46.4
7 | COCCN1CCCC12CCN(Cc1cccnc1OC)CC2 | 26
8 | Cc1noc(C)c1CCC(=O)N1CCCN(Cc2cccs2)CC1 | 52
9 | CCNC(=O)CCC(=O)NC1(c2cccc(C(F)(F)F)c2)CCC1 | 23.9
10 | CNC(=O)[C@H]1C[C@@H]2CN(S(=O)(=O)c3ccc(C)c(F)c3)C[C@@H]2N1C | 0.542
11 | Cc1cccc(NC(=O)N2CCC(CO)(Nc3ccccc3)CC2)c1 | -15.96
12 | CCSc1ncc(CN2CC[C@@](O)(COC)C(C)(C)C2)cn1 | 43.5
13 | Cc1ccc(CNC(=O)COc2ccc3c(c2)OCC3O)cc1 (configuration not stated) | 0.266
14 | CNCCc1nc2cc(Cl)ccc2[nH]1 | 31.9
15 | Cc1cnn(-c2cccc(N3CCCCC3)n2)c1 | 39.3
16 | CCOC(=O)N1CCN(C(=O)CCn2cccc2)CC1 | 35
17 | CCN(C(=O)c1ccc(-n2ncc(C#N)c2N)cc1)C1CCCC1 | 25.1
18 | O=C(NCc1ccccc1CN1CCC(O)CC1)Nc1ccncc1 | -8.19
19 | O=C(Cc1nc(-c2ccncc2)n[nH]1)N1CCOCC1 | 78.8
20 | Cc1n[nH]c(C)c1CCC(=O)N(C)Cc1cn[nH]c1-c1ccc(F)cc1 | 11.8
21 | Cc1nnc2n1CCN(C(=O)c1cc3cc(F)ccc3[nH]1)C2 | 14.1
22 | Cc1cnc(CN(C)C2CCN(CCn3cc(C#N)cn3)C2)o1 (configuration not stated) | 44.8
23 | CC(=O)N1CCCC(c2ccnc(Nc3cnccn3)n2)C1 (configuration not stated) | 42.6

Row | SMILES | INHIBITION [%]
24 | Cc1nc(C2CCCN2Cc2cc(=O)n(C)c(=O)n2C)no1 (configuration not stated) | 15.3
25 | CC(C)c1ccc(NC(=O)Cn2cc(I)cn2)cc1 | 82.2
26 | CC1(C)CN=C(N2CCN(CC3CCOC3)CC2)S1 (configuration not stated) | 32
27 | O=C(NC1(c2nc(C3CC3)no2)CCCCC1)c1ccncc1 | -3.19
28 | O=C(NCC1CCOC1)Nc1ccc(Oc2cccc(F)c2)nc1 (configuration not stated) | -8.15
29 | NC(=O)CNC(=O)c1ccc(CNCc2ccc(Cl)cc2Cl)cc1 | 48.9
30 | O=C1CN(C(=O)c2cc3ccc(Br)cc3[nH]2)CCN1 | -56.7
31 | CCN1CCN(C2CCN(Cc3noc(C4CC4)n3)CC2)C1=O | 35.9
32 | Cc1c(Cl)cccc1NC(=O)c1nc[nH]n1 | -1.16
33 | COc1cc(N2CC[C@@H](O)[C@@H]2Cc2ccccc2)ncn1 | 92.8
34 | Cc1cnn(CC2CCCCN2C(=O)Cc2c(C)nn(C)c2C)c1 (configuration not stated) | 7.08
35 | O=C(NC(Cc1ccsc1)c1nccs1)C1CC1 (configuration not stated) | 12.3
36 | COc1ncccc1CNC1CCc2c(ccc(=O)n2C)C1 (configuration not stated) | 60.2
37 | Nc1ccnc(N2C[C@H]3CC[C@@H](C2)N(CC2CCC2)C3=O)n1 | -32.4
38 | COCCN1CCN(Cc2csc(-c3cnn(C)c3)n2)CC1 | 7.75
39 | COC(=O)CC(NC(=O)c1cccc(N2CCCC2=O)c1)C(=O)OC (configuration not stated) | 2.55
40 | COCCNC(=O)Cn1ccc2ccc(F)cc21 | 17.1
41 | Cc1noc(C[C@@H]2COC[C@H]3CN(C(=O)C4=CCCC4)C[C@@H]23)n1 | 34.9
42 | O=C(c1cccc(Oc2ccccc2)c1)N1CCCC(O)(CO)CC1 (configuration not stated) | 16.1
43 | CC(NCC1(N(C)C)CCOCC1)c1ccc(SC(F)F)cc1 (configuration not stated) | 40.5
44 | c1cnn(CCN2CCOC(Cn3cccn3)C2)c1 (configuration not stated) | -59.4
45 | CN(C)C(=O)CN1CCC2(CC1)CC(=O)c1ccc3ccccc3c1O2 | 41.1
46 | Cc1nccn1CCC1CCCCN1C(=O)c1ccc(N(C)C)cc1 (configuration not stated) | 66.9

Row | SMILES | INHIBITION [%]
47 | COCCS(=O)(=O)Nc1ccc(-n2cncn2)c(F)c1 | 56.5
48 | CN(Cc1ccco1)Cc1ccccc1CNC(=O)c1cnc[nH]1 | 69.3
49 | CN(C)CCN1CCCC12CCCN(Cc1ccoc1)C2 (configuration not stated) | 21.6
50 | N#Cc1cc(F)ccc1NCC1CCS(=O)(=O)CC1 | -3.26
51 | Cc1nc2c(c(NC(C)C)n1)CCN(C(=O)c1cc[nH]n1)CC2 | 34.6
52 | Cc1ccccc1CN(Cc1ccncc1)CC(C)C | 21.5
53 | CN1CCN(C(=O)c2cccc(CN3CCOCC3)c2)CC1 | 22.3
54 | COc1ccc(CN2C[C@H]3CC[C@](O)(c4ccc(C)cn4)[C@H]3C2)c(F)c1 | 27.3
55 | COCC1CN(C(=O)[C@H]2CCCO2)Cc2nnn(CC3CC3)c21 (some centres not stated) | -4.99
56 | COCCN1CCCC(Cc2cnc(-c3c(C)nn(C)c3C)cn2)C1 (configuration not stated) | -29.9
57 | CCn1cnnc1C1CCN(C(=O)c2cc(OC)ccc2OC)CC1 | 23.7
58 | Cc1nc(COC[C@@]23CCC[C@@H]2CN(CC2CCOCC2)C3)cs1 | -5.63
59 | CNS(=O)(=O)c1ccc(CNC(=O)NCC2CCC2)cc1 | -75.2
60 | CCC[C@H]1CN(Cc2cc(C#N)n(C)c2C)C[C@@H]1NS(=O)(=O)CC | 61.8
61 | COc1cccc(CN(C)C(=O)NCc2c(C)cc(C)[nH]c2=O)c1 | 22.3
62 | COCC(=O)N1CCCCC1c1ccnc(Nc2cnccn2)n1 (configuration not stated) | -26.2
63 | Cc1nc(C(=O)N(C)CC(=O)N(C)C)nn1-c1ccccc1C(C)C | -15.5
64 | COc1cccc(CNc2c(C)cnc3c2c(=O)n(C)c(=O)n3C)c1 | 48.1
65 | CC(NC(=O)NCc1ccccn1)c1ccc2c(c1)CCC(=O)N2 (configuration not stated) | -75.2
66 | Cc1cc(-c2cnc(N3CCCCCC3)nc2-c2cccnc2C)on1 | 59.3
67 | Cc1cc(S(=O)(=O)NC(=O)CCc2cccnc2)c(C)s1 | 32
68 | CCCS(=O)(=O)N1CCOC2(COCCN(C(C)=O)C2)C1 (configuration not stated) | 60
69 | c1c(CN2CCOCC2)nc2n1CCN(C1CCOCC1)C2 | 27.5

Row | SMILES | INHIBITION [%]
70 | Cc1nc(CN2C(=O)CC[C@@H]3[C@H]2CCN3C(=O)c2ccccn2)cs1 | 48.6
71 | Cc1cccc(CN2CC[C@@H]3[C@@H]2CCN3C(=O)Cc2ccsc2)n1 | 63.8
72 | Cc1nc(NC2CCOCC2)cc(C2CCN2S(C)(=O)=O)n1 (configuration not stated) | 30.6
73 | O=C1N(Cc2cccc(F)c2)CCC12CCCN(c1ncc(F)cn1)C2 (configuration not stated) | 8.66
74 | N#Cc1ccc(CN(CC(N)=O)Cc2cccc(F)c2)cc1 | 17.1
75 | CN1CC=C(c2noc(CCC(=O)N3CCCC3)n2)CC1 | 41.6
76 | CCOc1ccc(N(C)S(=O)(=O)c2c[nH]c(C(C)C)n2)cc1 | 10.3
77 | Cc1noc(C)c1CN1CCC2(CCN(Cc3cccc(F)c3)CC2)C1 | 60.2
78 | CC(O)CN1CCN(C(=O)c2ccc(CN(C)C)cc2)CC1 (configuration not stated) | 10
79 | COc1ccccc1C1(O)CCCN(C(=O)c2cnc(SC)nc2)C1 (configuration not stated) | 36.9
80 | CC(=O)N1CCC2(CC1)c1ncc(-c3ccc(F)cc3)n1CCN2C | 39.4
81 | Cc1cc(OC(F)F)c(C(=O)N2CCN(C3CC3)CC2)s1 | -3.47
82 | CC1(C)CN(CC(O)C(C)(C)C)C(=O)CN(C(=O)c2ccccc2)C1 (configuration not stated) | 4.07
83 | O=C1COC2(CCN(Cc3ccsc3)CC2)CN1 | 24.9
84 | CCc1ncncc1C(=O)NCCNS(=O)(=O)c1ccccc1 | -118
85 | CCN(Cc1ccc(C)o1)C(=O)C(C)n1ccnc1C(C)C (configuration not stated) | 13
86 | Cn1cnc(S(=O)(=O)N2C[C@H]3CC[C@@H](C2)N(Cc2ccccn2)C3)c1 | 20.9
87 | COc1ccc(NC(=O)C2OC(c3cccs3)=NN2C(C)=O)cc1OC (configuration not stated) | 14.5
88 | CC(C)c1nccn1-c1cccc(C2CCN(C)CC2)n1 | 58
89 | O=C(NCCCc1nc(=O)[nH][nH]1)c1ccc(Cl)cn1 | 67.5
90 | CCN(CC1CCCO1)C(=O)Nc1cc(C)ccc1S(C)(=O)=O (configuration not stated) | -12.2
91 | O=C(CN1CCCC1Cn1cncn1)Nc1nncs1 (configuration not stated) | -8.66
92 | Cc1nc2cc(NC(=O)Cn3ncc(N4CCCC4)cc3=O)ccc2s1 | 41.2

Row | SMILES | INHIBITION [%]
93 | CN(c1ccc(C(N)=O)nn1)C1CCC1 | -8.73
94 | COc1cc(N2C[C@@H]3COC[C@]3(C(=O)NC3CC(F)(F)C3)C2)ncn1 | 31.4
95 | O=C(C1CCC1)N1C[C@@H]2CN(c3ccccc3)C(=O)[C@@H]2C1 | 46.9
96 | CC(C)(C)NC(=O)C1CSCN1S(=O)(=O)c1ccccc1F (configuration not stated) | 32.7
97 | COc1ccc(C(=O)N(CCC#N)Cc2ccccn2)cc1 | -1.37
98 | Cc1ccc(C(=O)NCCC2CN(C3CCCC3)CCO2)c(C)c1 (configuration not stated) | 66.8
99 | CN(C)CCN(Cc1ccccn1)C(=O)Nc1cccc(F)c1 | 18.9
100 | Cc1ccc(N2CCC3(CCCN3Cc3ccn(C)n3)CC2)nn1 | 53.9
101 | CCOC(=O)N1CCc2ccccc2C12CCNCC2 | 50.4
102 | COc1cc(CNCCc2cc(F)cc3c2OCOC3)cc(OC)c1 | 26.6
103 | CC(C)c1nc2c(n1C)CCN(CC(=O)Nc1cccnc1)C2 | -55.4
104 | CCS(=O)(=O)NC[C@]12COC[C@H]1CN(Cc1ccsc1)C2 | 53.9
105 | c1ccc2oc(CN3CCCCC3Cn3cncn3)nc2c1 (configuration not stated) | 55.4
106 | CN(Cc1ccco1)C[C@H]1OC[C@@H]2CCN(Cc3cccs3)C[C@@H]21 | 25.4
107 | Cc1cnn(CC2CCCN2CC(=O)Nc2cc(C)no2)c1 (configuration not stated) | -0.219
108 | CNC(=O)[C@@H](c1ccccc1F)N1CCC[C@H]1C(=O)NC1CC1 | 0.734
109 | CN(C)CCO[C@H]1CN(C(=O)c2ccc3c(c2)OCO3)[C@@H]2COC[C@H]12 | -20.8
110 | CC(NC(=O)Nc1nccs1)c1ccncc1 (configuration not stated) | 5.91
111 | CC(C)(O)CN1CCN(C(=O)c2cccn2Cc2ccncc2)CC1 | 19.2
112 | COCC1CC2(CCN(CC3CC3)CC2)CN1Cc1ccccn1 (configuration not stated) | 13.1
